Measured values published in ChEMBL document CHEMBL4513216, “Probing the Open Global Health Chemical Diversity Library for Multistage-Active Starting Points for Next-Generation Antimalarials” (ACS Infect Dis, 2020).
Among all 69,000 compounds or so, about 8,600 (12%) showed an effect of 50% or more. Shown is part of a subset that was picked to be rich in strong results.

test system: Plasmodium berghei; test: Screen against P. berghei liver stage (PbLuc), transformed with Luciferase, at 10uM; assay type: functional, HepG2; details: tested at 10 uM

Question: Which INHIBITION does the source give for `CN(C)CCN(Cc1ccc(Cl)cc1)C(=O)c1cnccn1` here?
Answer: 68.3%

Question: Which INHIBITION does the source give for `CCc1nccn1-c1cncc(C2CCCN2Cc2ccc(F)cc2)n1` (configuration not stated) here?
Answer: 31.1%

Question: For `CC(=O)N(Cc1ncc(C)o1)C1CCN(Cc2ccccc2F)C1` (configuration not stated), which INHIBITION is on record?
Answer: -19.9%

Question: Which INHIBITION does the source give for `O=C(CCc1ccc(Cl)cc1)N[C@@H]1CC[C@@H](O)[C@@H]1O` here?
Answer: 45.75%

Question: How did the INHIBITION turn out when `CCc1n[nH]c(C2CN(C(=O)c3ccc4c(c3)CCCC4)CCO2)n1` (configuration not stated) was run?
Answer: -43.6%

Question: `CN1CCc2c(c(COc3cncnc3)nn2CC2CC2)C1` was tested. Which INHIBITION did it give?
Answer: 24.6%

Question: For `Cc1csc(CCNC(=O)C2CCN(CC(N)=O)CC2)n1`, which INHIBITION is on record?
Answer: -23.5%

Question: With `CC(NC(=O)NCC(C)(C)C(N)=O)c1nc(-c2ccccc2)cs1` (configuration not stated) as the molecule, how does the INHIBITION read?
Answer: 28.6%

Question: How did the INHIBITION turn out when `Cc1ccc(CN2CCO[C@H]3[C@@H](OCc4cccnc4)CC[C@@H]32)o1` was run?
Answer: 15.6%

Question: `CCCc1n[nH]c(C2CN(Cc3nnc(C4CC4)n3C)CCO2)n1` (configuration not stated) was tested. Which INHIBITION did it give?
Answer: 50.1%

Question: Which INHIBITION does the source give for `Cc1ncccc1Oc1ncnc(N2CCCC(O)(CO)CC2)c1C` (configuration not stated) here?
Answer: 36.7%

Question: Which INHIBITION does the source give for `Cc1nsc(N2CCN(Cc3cccc(F)c3)CC2)n1` here?
Answer: 57.6%

Question: How did the INHIBITION turn out when `CN(C)C(=O)c1ccc(-c2cccc3c2CCNC3)cc1` was run?
Answer: 33.9%

Question: How did the INHIBITION turn out when `CC(CNC(=O)c1cccc(C#N)c1)N1CCc2ccccc21` (configuration not stated) was run?
Answer: -8.51%

Question: Which INHIBITION does the source give for `Cc1ccccc1N1CC(c2nnc(N)s2)CC1=O` (configuration not stated) here?
Answer: -37.1%

Question: `COc1cccc(CN2CCC(c3nn(CCN)c4nccnc34)C2)c1` (configuration not stated) was tested. Which INHIBITION did it give?
Answer: 7.52%

Question: `CCS(=O)(=O)N1CCC(c2nn(CCN(C)C)c3ncccc23)C1` (configuration not stated) was tested. Which INHIBITION did it give?
Answer: 9.63%

Question: `CN(C)C(=O)N1C[C@H]2CC[C@@H](C1)N(S(=O)(=O)c1cccnc1)C2` was tested. Which INHIBITION did it give?
Answer: -62.1%

Question: With `CCOCCCn1c(NC(=O)c2cnc(C)s2)nc2ccccc21` as the molecule, how does the INHIBITION read?
Answer: 57%

Question: With `CCCc1cc(CN(C)C2CC(C)(C)NC(C)(C)C2)n[nH]1` as the molecule, how does the INHIBITION read?
Answer: 11.6%

Question: With `Cc1cnn(CC2CCCN2C(=O)c2ccccc2-n2cnnn2)c1` (configuration not stated) as the molecule, how does the INHIBITION read?
Answer: -33.9%

Question: With `O=C1[C@H]2CN(Cc3ccoc3)C[C@H]2CN1CCN1CCCC1` as the molecule, how does the INHIBITION read?
Answer: 3.81%

Question: For `Cc1cn(-c2ccccc2)nc1NS(=O)(=O)c1cc(C(=O)O)ccc1Cl`, which INHIBITION is on record?
Answer: 25.4%

Question: Which INHIBITION does the source give for `Cc1nc(CN(C)C(=O)C2CC(=O)N(c3cccc(O)c3)C2)cs1` (configuration not stated) here?
Answer: 7.6%

Question: `CCN(CC1CCCO1)C(=O)Nc1cc(C)ccc1S(C)(=O)=O` (configuration not stated) was tested. Which INHIBITION did it give?
Answer: -12.2%

Question: For `COc1ccc2c(c1)CC(NCc1cccc(NC(C)=O)c1)CC2` (configuration not stated), which INHIBITION is on record?
Answer: 59.1%

Question: Which INHIBITION does the source give for `COc1cccc(CN(C)C(=O)CCC(=O)c2ccccc2)c1OC` here?
Answer: -16.9%

Question: How did the INHIBITION turn out when `Cc1nc(CN(C)S(=O)(=O)c2ccc(F)cc2Br)no1` was run?
Answer: 18.9%

Question: How did the INHIBITION turn out when `CCSc1ccc(C(C)NC(=O)CNS(C)(=O)=O)cc1` (configuration not stated) was run?
Answer: 51.7%

Question: Which INHIBITION does the source give for `O=C(c1ccnnc1)N1CC[C@H](OCC2CC2)[C@@H]1Cc1ccncc1` here?
Answer: 66.2%

Question: How did the INHIBITION turn out when `CN(Cc1cccc2cccnc12)C1CCS(=O)(=O)C1` (configuration not stated) was run?
Answer: 36%

Question: Which INHIBITION does the source give for `COc1cc(CNCC(O)c2cccc(F)c2)cc2c1OCO2` (configuration not stated) here?
Answer: 44.1%

Question: How did the INHIBITION turn out when `Cc1ccc(C(=O)O)cc1-c1cccc2c1CCNC2` was run?
Answer: 15.8%

Question: How did the INHIBITION turn out when `Cc1cc(C)n(-c2ccccc2NC(=O)NCCS(=O)(=O)CC(C)C)n1` was run?
Answer: 32.5%

Question: For `Cc1cccc(Nc2nccnc2C2CCCN2CC(=O)N(C)C)n1` (configuration not stated), which INHIBITION is on record?
Answer: 46.1%

Question: Which INHIBITION does the source give for `CCOc1ccc(-c2c(-c3ccccc3)ncn2C2CCNC2)cn1` (configuration not stated) here?
Answer: 24.8%

Question: Which INHIBITION does the source give for `CC(C)OCCCNC(=O)CN(c1ccc(F)c(F)c1)S(C)(=O)=O` here?
Answer: 62.3%

Question: `Cc1nnc([C@]23COC[C@H]2CN(Cc2cccs2)C3)o1` was tested. Which INHIBITION did it give?
Answer: 27.5%

Question: Which INHIBITION does the source give for `CSc1nc2ncc3c(=O)n(C)ccc3n2n1` here?
Answer: -3.73%

Question: With `c1coc(CN2CCO[C@H]3[C@@H](OCC4CC4)CC[C@@H]32)c1` as the molecule, how does the INHIBITION read?
Answer: 6.67%

Question: Which INHIBITION does the source give for `Nc1ncc(-c2ccc(C(F)(F)F)cc2)c(C2CCCNC2)n1` (configuration not stated) here?
Answer: 70.1%

Question: With `Cc1nnc(N2CC[C@H]3O[C@H](C(=O)NCc4ccccn4)CC[C@H]32)s1` as the molecule, how does the INHIBITION read?
Answer: 21.8%

Question: Which INHIBITION does the source give for `CCCOCC1CCN(C(=O)Cn2ncc(N3CCCC3)cc2=O)C1` (configuration not stated) here?
Answer: -13.6%

Question: For `COc1ccc(CN2CCO[C@H]3[C@H](OCCN4CCCC4)CC[C@@H]32)cc1`, which INHIBITION is on record?
Answer: 0.618%

Question: For `O=C(NCc1ccco1)[C@H]1C[C@@H]2CCN(c3cccc(F)c3)C[C@H]2O1`, which INHIBITION is on record?
Answer: 44.1%

Question: With `O=C(Nc1nc2c(s1)CN(S(=O)(=O)C1CC1)CC2)c1cccc(Cl)c1` as the molecule, how does the INHIBITION read?
Answer: 26%

Question: Which INHIBITION does the source give for `CCOC(=O)CNC(=O)N1CCCC(CNC(=O)c2ccco2)C1` (configuration not stated) here?
Answer: 3.73%
